From PubChem BioAssay AID1851 (National Center for Advancing Translational Sciences (NCATS), 2009) come the findings set out here.

One may read the AC50 as the concentration at which the activity in the assay is half-maximal.

Where “and” joins values, the source holds several entries; their conditions need not be identical. Equal entries are not always repeated. Out of some 16,000 compounds screened, about 5,100 (32%) were called active. Inconclusive results (about 25%) are left out. The list shows a part of the results. Values without a mark were called inactive. Calls come from the whole dose curve; as a rule, active = well fitted curve in the direction sought with a large enough effect; inconclusive = small, poorly fitted or top-dose-only effect, or effect the other way; inactive = no such curve, though single readings can be large or run the other way.
% is set by controls: 0 for no effect and ±100 for the full control effect.

Chain of Cytochrome P450 3A4 (Homo sapiens) (P08684 whole entry, looked up): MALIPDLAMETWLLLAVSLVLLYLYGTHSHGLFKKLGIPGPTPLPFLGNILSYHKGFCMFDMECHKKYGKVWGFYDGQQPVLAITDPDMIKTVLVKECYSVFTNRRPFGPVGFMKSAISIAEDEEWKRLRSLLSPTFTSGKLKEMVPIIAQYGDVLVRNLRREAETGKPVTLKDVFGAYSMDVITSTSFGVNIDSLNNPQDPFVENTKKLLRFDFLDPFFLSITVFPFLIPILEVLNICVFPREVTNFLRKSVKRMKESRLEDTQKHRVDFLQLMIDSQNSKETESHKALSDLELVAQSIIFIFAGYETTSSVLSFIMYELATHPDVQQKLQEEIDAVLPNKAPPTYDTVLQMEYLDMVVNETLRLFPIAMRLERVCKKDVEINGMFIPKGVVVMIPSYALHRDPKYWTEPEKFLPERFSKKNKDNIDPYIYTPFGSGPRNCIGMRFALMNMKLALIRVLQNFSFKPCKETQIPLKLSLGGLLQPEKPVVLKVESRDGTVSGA

The assay concerns the target Cytochrome P450 3A4 (Homo sapiens) (UniProt P08684). The experiment in a line: Cytochrome panel assay with activity outcomes. The note with it: recombinant CYP, pro-luciferin dealkylation, luminescence, p450-cyp3a4; series mostly up to 57.1 µM.
`C1CCN(CC[C@@H]2CCCCN2)CC1`: the activity, negative = inhibition is -2.6% [at 11.4 µM].

For the molecule `O=C(CN1CCN(S(=O)(=O)c2ccc(F)cc2)CC1)Nc1ccc2c(c1)OCO2`, the AC50 is 2 µM (active).

Consider `CC1CCN(c2ccc(S(=O)(=O)Nc3cc(C(=O)O)cc(C(=O)O)c3)cc2[N+](=O)[O-])CC1`, for which the AC50 is 5.62 µM (active).

Take `CCOc1ccc(N(CCC#N)S(=O)(=O)c2ccc(OC)cc2)cc1`: the AC50 is 11.2 µM (active).

As for `CNC(=O)Oc1ccc2c(c1)[C@@]1(C)CCN(C)[C@@H]1N2C`, the AC50 result was “inactive”.

Take `CCCCOC(=O)Nc1nc2ccccc2s1`: the activity, negative = inhibition was 0.331% [at 11.4 µM].

`COc1ccccc1-n1c(SCC(=O)N2CCCC2)nc2cccnc21`: the AC50 is 15.8 µM (active).

Regarding `COc1ccc(NC(=O)c2ccc(-n3cccn3)nc2)c(OC)c1`, the AC50 entry is “inactive”.

With `COc1ccc(F)cc1S(=O)(=O)NC(Cc1ccccc1)C(N)=O` (stereo not given), the AC50 was 15.8 µM (active).

Consider `COc1cc(CC(=O)O)c(C(C)=O)cc1OC`, for which the AC50 result is “inactive”.

Consider `CCC/C=C(\CCC)C(NS(=O)(=O)c1cccc2cccnc12)c1ccc(C(=O)OC)cc1` (stereo not given), for which the AC50 was 5.01 µM (active).

As to `Cc1cc2c(ncn2Cc2ccccc2)c([N+](=O)[O-])c1C`, the AC50 entry is “inactive”.

With `COc1cccc(Cn2c(=O)cnc3cnc(N4CCN(C)CC4)nc32)c1`, the AC50 was 15.8 µM (active).

As to `CN1CCN(C(=O)c2ccc3c(=O)n4c(nc3c2)CCCCC4)CC1`, the AC50 entry is “inactive”.

For `O=C1CCCC2=C1C(c1ccc(OS(=O)(=O)c3ccc(Cl)cc3)cc1)C1=C(CCCC1=O)O2`, the concentration at half-maximal activity (AC50) is 2.24 µM (active).

On to `O=S(=O)(Nc1ccc(Cc2ccncc2)cc1)c1ccc(Cl)c(Cl)c1`, for which the half-maximal activity concentration (AC50) was 0.398 µM (active).

Consider `CC(C)(C)N1C(=O)[C@H]2[C@@H]3[C@H](O)[C@H](O)CC(=O)[C@H]3CC[C@H]2C1=O`, for which the activity, negative = inhibition is -16.1% [at 11.4 µM] and -10.3% [at 11.4 µM].

Take `CO/N=C(\C(=O)N[C@@H]1C(=O)N2C(C(=O)[O-])=C(C[N+]3(C)CCCC3)CS[C@@H]12)c1csc(N)n1`: the AC50 entry is “inactive”.

As to `O=C(CN1C(=O)c2ccccc2C1=O)NC1(C(=O)O)CCCC1`, the activity, negative = inhibition was -10.2% [at 11.4 µM].

For `CCOC(=O)CSc1cc(CS(=O)c2ccc(Cl)cc2)nc(-c2ccccc2)n1` (stereo not given), the concentration at half-maximal activity (AC50) is 7.08 µM (active).

`COCCNC(=O)c1ccc2c(c1)ncn2-c1ccc(F)c(F)c1`: the AC50 result is “inactive”.

Regarding `O=C(O)Cn1c(-c2ccccc2)nc2ccccc21`, the AC50 entry is “inactive”.

`CCOC(=O)N1CCN(c2nc(-c3ccco3)cc(C(F)(F)F)n2)CC1`: the AC50 result is “inactive”.

Turning to `COc1ccc(/C=N\NC(=O)O)cc1`, the activity, negative = inhibition is -13.4% [at 11.4 µM].

On to `COc1cc(O)oc1C=Nc1ccc(C(F)(F)F)cc1`, for which the AC50 is 8.91 µM (active).

Regarding `CCOC(=O)CC1NC(=O)c2ccccc21` (stereo not given), the AC50 entry was “inactive”.

`O=C(O)CCCSc1ccccc1`: the activity, negative = inhibition is 5.11% [at 11.4 µM].

Consider `CCc1c(C)sc(NC(=O)OC)c1C(N)=O`, for which the AC50 result is “inactive”.

For the molecule `Cn1c(=O)oc2cc(S(=O)(=O)NCCC(=O)N3CC=C(c4ccccc4)CC3)ccc21`, the concentration at half-maximal activity (AC50) was 12.6 µM (active).

Consider `COc1ccccc1C/C(N)=N/OC(=O)c1ccc(C)c([N+](=O)[O-])c1`, for which the half-maximal activity concentration (AC50) is 10 µM (active).

In the case of `O=C(O)c1cc(=O)c2c(Cl)cc(Cl)cc2[nH]1`, the AC50 result is “inactive”.

As for `C=CCN1C(=NC(=O)CC)SC2CS(=O)(=O)CC21` (stereo not given), the AC50 result is “inactive”.

Regarding `COc1cccc(C2NC(c3cccc(OC)c3O)C(C)C(=O)C2C)c1O` (stereo not given), the AC50 is 12.6 µM (active).

In the case of `COc1cc(CNCc2cccs2)ccc1OCC(=O)NC(C)(C)C`, the AC50 is 4.47 µM (active).

For the molecule `Cc1cccc(N2CCN(C(=O)CCCn3c(=S)[nH]c4cc5c(cc4c3=O)OCO5)CC2)c1C`, the AC50 was 0.794 µM (active).

Consider `C[n+]1cn(CC(O)COCc2ccccc2)c2ccccc21` (stereo not given), for which the AC50 entry was “inactive”.

Turning to `O=C(Nc1ccc(N=Nc2ccccc2)cc1)c1ccc(Cl)cc1Cl`, the AC50 entry was “inactive”.

For the molecule `COc1cccc(-c2cncnc2NCCc2c[nH]c3ccc(OC)cc23)c1`, the half-maximal activity concentration (AC50) is 0.501 µM (active).

Turning to `Clc1ccccc1-c1nccc(-n2ccnc2)n1`, the concentration at half-maximal activity (AC50) was 1.26 µM (active).

For the molecule `O=C(NNC(=O)c1cc2cc3ccccc3nc2s1)c1cccc(Cl)c1`, the AC50 entry is “inactive”.

`O=C(N/N=C/C1CCCCC1)c1ccccn1`: the activity, negative = inhibition is -7.05% [at 11.4 µM].

`Cc1ccc(CSc2nnc(C(F)(F)F)n2Cc2ccc(F)cc2)cc1`: the half-maximal activity concentration (AC50) was 3.16 µM (active).

As to `COC(=O)c1ccccc1OCC(=O)N1CCN(c2ccc(Cl)cc2)CC1`, the AC50 is 15.8 µM (active).

As to `CCN(CC)C(=O)N1CCN(C)CC1`, the activity, negative = inhibition is -0.999% [at 25.6 µM].

In the case of `CC(=O)N1CCC[C@@]2(CCN(c3ncccn3)C2)C1`, the AC50 entry is “inactive”.

Regarding `COc1ccc(C(=O)NC(=S)NNC(=O)CCc2ccccc2)cc1`, the AC50 was 11.2 µM (active).

As to `Cc1ccc(S(=O)(=O)N/N=C/c2cccn2-c2ccc(Cl)cc2)cc1`, the AC50 is 10 µM (active).

In the case of `O=C(CSc1ccc(Cl)cc1)Nc1cccc(-c2nc3ncccc3o2)c1`, the AC50 is 12.6 µM (active).

In the case of `COC(=O)[C@@H]1CC[C@H](C)[C@@H](c2ccc(C)cc2)N1C(=O)c1ccc(/C=N\O[C@@H]2O[C@H](COC(C)=O)[C@H](OC(C)=O)[C@H](OC(C)=O)[C@H]2OC(C)=O)cc1`, the activity, negative = inhibition was -14.4% [at 11.4 µM].

With `Fc1cccc(F)c1C(Nc1nncs1)Nc1nncs1`, the activity, negative = inhibition is -16.1% [at 11.4 µM].

Consider `CCCCNC(=O)C(=O)c1ccccc1NC(C)=O`, for which the AC50 result is “inactive”.

In the case of `CC(C)c1cccc2nc3c(c([Si](C)(C)C(C)(C)C)c12)Cn1c-3cccc1=O`, the AC50 was 12.6 µM (active).

With `CCc1c(O)nc(SCC(=O)NC(C)(C)C)n(-c2ccccc2)c1=O`, the activity, negative = inhibition was -1.41% [at 2.29 µM].

Regarding `c1csc(CNc2ccnc(-c3ccoc3)n2)c1`, the concentration at half-maximal activity (AC50) is 7.94 µM (active).

Take `CCC(=S)/C=C1\Sc2ccc3ccccc3c2N1CCCS(=O)(=O)O`: the AC50 entry was “inactive”.

In the case of `OCCNc1nc2ccccc2[nH]1`, the AC50 result was “inactive”.

For `C/C(CCc1ccc2c(c1)OCO2)=N\N=C1\NC(=O)CC(C(=O)Nc2ccccc2)S1` (stereo not given), the half-maximal activity concentration (AC50) was 2.24 µM (active).

Consider `COc1ccc(N(CC(=O)Nc2cccc(C)c2)S(=O)(=O)c2c(C)n[nH]c2C)cc1`, for which the AC50 is 3.16 µM (active).

Turning to `Cc1ccc(-n2c(-c3ccccc3)cc(=O)nc2C)cc1`, the AC50 entry was “inactive”.

In the case of `CCCc1cc(=O)[nH]c(=S)[nH]1`, the AC50 entry was “inactive”.

`Cc1ccc(S(=O)(=O)N[C@@H]2COC(=O)C/C=C\[C@H](C)COC(=O)N[C@@H](C)C(=O)C/C=C\[C@H]2C)cc1`: the half-maximal activity concentration (AC50) is 3.16 µM (active).

As to `CCn1c(SCC(=O)NC2CCCCC2)nnc1-c1cc2cccc(OC)c2o1`, the concentration at half-maximal activity (AC50) was 10 µM (active).

On to `COc1ccc(O[C@H]2C=C[C@@H](c3ccccc3)O[C@H]2COC(=O)CC/C(C)=N\OC[C@@H](O)[C@H]2O[C@H]3OC(C)(C)O[C@H]3[C@@H]2O)cc1`, for which the concentration at half-maximal activity (AC50) was 3.98 µM (active).

Take `Cc1ccc(S(=O)(=O)N2CCN(Cc3ccccc3C(F)(F)F)CC2)cc1`: the AC50 was 8.91 µM (active).

On to `Clc1ccc(COc2ccccn2)cc1Cl`, for which the activity, negative = inhibition was -7.19% [at 2.29 µM].

For `Cc1sc(=NC(=O)c2ccco2)n(C)c1-c1ccc(F)cc1`, the AC50 entry was “inactive”.

With `CN(C)c1ccc(-c2cncnc2NCc2ccccc2)cc1`, the half-maximal activity concentration (AC50) was 0.0316 µM (active).

`Cc1cccc(CNc2ncnc3ccc(-c4ccc(C(=O)N(C)C)cc4)cc23)c1`: the AC50 was 2 µM (active).

As for `CCn1nnnc1SCC(=O)c1ccc2c(c1)OCCO2`, the AC50 entry is “inactive”.

Take `CN1CCN(c2ncc3nc(CCc4ccccc4)c(=O)n(Cc4ccc(F)cc4)c3n2)CC1`: the AC50 is 5.01 µM (active).

Consider `CCCCOC(=O)CCc1c(C)[nH]c(=O)c(C#N)c1C`, for which the AC50 result was “inactive”.

In the case of `Cc1ccc2nc(SCC(=O)NCc3cccs3)c(C#N)cc2c1`, the activity, negative = inhibition is -9.74% [at 2.29 µM].

Turning to `Cc1cc(NCCO)c2ccccc2n1`, the AC50 result was “inactive”.

With `COc1ccc(/C(O)=C2/C(=O)C(=O)N(Cc3cccnc3)C2c2ccco2)cc1OC` (stereo not given), the AC50 is 14.1 µM (active).

As for `Cc1ccc(C(=O)N2CCN(C3c4cccc5cccc(c45)C3NS(=O)(=O)c3ccccc3)CC2)cc1` (stereo not given), the AC50 was 0.0355 µM (active).

On to `O=C(O)CCC(=O)Nc1ccc(C(=O)N2CCCCC2)cc1`, for which the AC50 result was “inactive”.

In the case of `COCCn1c(=O)c(-c2cc(F)cc(F)c2)nc2cnc(Oc3cccc(Cl)c3)nc21`, the AC50 is 10 µM (active).

With `Cc1cccc(C)c1NC(=S)NC(=O)CCc1ccccc1`, the half-maximal activity concentration (AC50) is 12.6 µM (active).

On to `O=c1[nH]c2ccccc2c2ccccc12`, for which the AC50 result was “inactive”.

With `COc1ccc(NC(=O)N2CC3(CCN(C(=O)c4cnccn4)CC3)C2)cc1`, the AC50 entry is “inactive”.

`Cc1ccc(NS(=O)(=O)c2cc(C(=O)NCc3ccccn3)ccc2Cl)cc1`: the AC50 is 3.98 µM (active).

With `O=C(O)[C@@H]1C[C@@H](C(=O)O)N1`, the AC50 result is “inactive”.

On to `Cc1ccc(OCC(=O)Nc2ccc(Cl)cc2)c(-n2nc3ccccc3n2)c1`, for which the activity, negative = inhibition was -10.5% [at 2.29 µM].

Take `CC1(C)Oc2cc(N)c([N+](=O)[O-])cc2O1`: the AC50 entry is “inactive”.

For the molecule `c1ccc(Nc2nc(-c3ccc4c(c3)OCO4)nc3ccccc23)cc1`, the concentration at half-maximal activity (AC50) is 5.01 µM (active).

On to `O=S(=O)(c1ccccc1)N1CCC[C@@]2(CCN(c3cccc(-c4ccccc4)c3)C2)C1`, for which the half-maximal activity concentration (AC50) is 12.6 µM (active).

`Clc1cccc(Cl)c1NC1=NCCN1`: the AC50 entry is “inactive”.

Regarding `CN(C)Cc1ccccc1-c1nc(N(C)C)c2ccccc2n1`, the AC50 result was “inactive”.

`CCCc1ncc(C[n+]2ccccc2C)c(N)n1`: the AC50 entry is “inactive”.

With `O=C(O)c1ccccc1C(=O)NNc1ccc(F)cc1`, the concentration at half-maximal activity (AC50) was 11.2 µM (active).

For `CC1CCN(C(=O)CN(C)S(=O)(=O)c2cccc3nsnc23)CC1`, the AC50 was 3.55 µM (active).

In the case of `COc1ncc2nc(-c3ccccc3)c(=O)n(-c3ccccc3)c2n1`, the AC50 result is “inactive”.

With `CC(NC(=O)CSc1nc(=O)cc(N)n1CCc1ccccc1)c1ccccc1` (stereo not given), the half-maximal activity concentration (AC50) was 0.178 µM (active).

`Cc1sc2c(c1C)c(=O)n(-c1ccccc1)c1nnc(C)n21`: the AC50 entry is “inactive”.

As for `CCC/C=C(\CCC)C(NS(=O)(=O)c1ccc(-c2ccccc2)cc1)c1ccc(C(=O)OC)cc1` (stereo not given), the AC50 entry was “inactive”.
